# Records with an inconclusive call do not appear. Activity calls are given as the source filed them. The calls were made as follows: active = hit-call score of the fitted dose curve at least 0.9, where 1 is the maximum; inconclusive = response in the unintended direction; inactive = score below 0.9.
# Assays:
# [1] = biological target: Cellular tumor antigen p53 (Homo sapiens) (UniProt P04637); assay: TOX21_p53_BLA_p3_ratio: Tox21 HCT-116 p53 Agonism Beta-lactamase Assay, Ratio, Phase 3 (AID 2283596)
# In short: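 HCT116 p53-bla cells (4000/well) given compound in DMSO (217-fold dilution) after 5 h, incubated 16 h at 37C. CCF4-AM substrate 2 h at room temperature; 460/530 nm emission ratio, gain fitted against DMSO.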
# [2] = TOX21_p53_BLA_p5_viability: Viability Assessment in the Tox21 HCT-116 p53 Agonism Beta-lactamase Assay, Phase 5 (AID 2283600)
# In short: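 Counter-readout for cytotoxicity: ATP-dependent luminescence from CellTiter-Glo, read in the beta-lactamase wells after 30 min at RT, following a 16 h compound exposure at 37C.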
# [3] = biological target: Cellular tumor antigen p53 (Homo sapiens) (UniProt P04637); assay: TOX21_p53_BLA_p4_ratio: Tox21 HCT-116 p53 Agonism Beta-lactamase Assay, Ratio, Phase 4 (AID 2283601)
# In short: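 HCT-116 p53 beta-lactamase reporter cells (4000/well) preincubated 5 h, then compound (217-fold dilution of DMSO stock) for 16 h at 37C. CCF4-AM substrate added 2 h at room temperature; 460/530 nm emission ratio fitted upward versus DMSO.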
# [4] = biological target: Cellular tumor antigen p53 (Homo sapiens) (UniProt P04637); assay: TOX21_p53_BLA_p5_ratio: Tox21 HCT-116 p53 Agonism Beta-lactamase Assay, Ratio, Phase 5 (AID 2283599)
# In short: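 HCT-116 p53-bla cells (4000/well) plated 5 h, dosed with compound (217-fold DMSO dilution) for 16 h at 37 C; CCF4-AM substrate 2 h at room temperature. Activity is the 460/530 nm emission ratio (405 nm excitation), fitted in gain-of-signal direction versus DMSO.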
# [5] = TOX21_p53_BLA_p4_viability: Viability Assessment in the Tox21 HCT-116 p53 Agonism Beta-lactamase Assay, Phase 4 (AID 2283597);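 also: hits lower the luminescence signal meaning cytotoxicity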
# In short: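 Compound exposure of HCT116 cells lasts 16 h at 37C, 5% CO2, with DMSO stocks diluted 217-fold. Cellular ATP is then quantified by CellTiter-Glo luminescence after 30 min at room temperature.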
# Chain of Cellular tumor antigen p53 (Homo sapiens) (P04637 whole entry, looked up): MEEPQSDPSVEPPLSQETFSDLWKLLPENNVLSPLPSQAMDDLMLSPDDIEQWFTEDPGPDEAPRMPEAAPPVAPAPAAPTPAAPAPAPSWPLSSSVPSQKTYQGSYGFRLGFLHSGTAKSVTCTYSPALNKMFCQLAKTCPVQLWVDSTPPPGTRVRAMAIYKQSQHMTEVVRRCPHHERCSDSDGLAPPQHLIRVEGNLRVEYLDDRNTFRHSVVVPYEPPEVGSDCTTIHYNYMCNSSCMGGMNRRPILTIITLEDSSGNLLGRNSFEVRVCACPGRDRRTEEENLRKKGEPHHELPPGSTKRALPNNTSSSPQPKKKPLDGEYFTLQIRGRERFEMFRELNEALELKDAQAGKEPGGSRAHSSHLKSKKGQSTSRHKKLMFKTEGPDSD
SMILES,outcome [1],outcome [2],outcome [3],outcome [4],outcome [5]
CCOc1cc(N)c(Cl)cc1C(=O)NCC1CN(Cc2ccc(F)cc2)CCO1 (stereo not drawn),inactive,inactive,,,
Cc1ccc(C(=O)c2ccc(CC(=O)O)n2C)cc1,inactive,,inactive,,
NC[C@H]1O[C@H](O[C@H]2[C@H](O)[C@@H](O[C@H]3O[C@H](CO)[C@@H](O)[C@H](N)[C@H]3O)[C@H](N)C[C@@H]2N)[C@H](N)[C@@H](O)[C@@H]1O,inactive,,inactive,inactive,
Nc1ccc(Cl)cc1[N+](=O)[O-],inactive,,inactive,inactive,
CC(C)C[C@@H](N)C(=O)O,inactive,,inactive,inactive,
O=C(COCCOCCOCC(=O)Nc1c(I)cc(I)c(C(=O)O)c1I)Nc1c(I)cc(I)c(C(=O)O)c1I,inactive,inactive,,,
COc1ccc(NS(=O)(=O)c2ccc(N)cc2)nn1,inactive,inactive,inactive,inactive,
C[C@H](O)C(=O)Nc1c(I)c(C(=O)NC(CO)CO)c(I)c(C(=O)NC(CO)CO)c1I,inactive,inactive,inactive,,
C1=C\CC/C=C\CC/1,inactive,inactive,inactive,,
N[C@H](C(=O)O)[C@@H](O)c1ccc(O)c(O)c1,inactive,inactive,inactive,inactive,
CC(C)NCC(O)COc1ccccc1-n1cccc1 (stereo not drawn),inactive,inactive,,inactive,
OCCCCCCCl,inactive,,inactive,,
CCc1c(C)[nH]c2c1C(=O)C(CN1CCOCC1)CC2 (stereo not drawn),inactive,,inactive,inactive,
Cc1ccc(Cl)c(N)c1Cl,inactive,,inactive,inactive,
CNC1(C)C2CCC(C2)C1(C)C (stereo not drawn),inactive,inactive,inactive,inactive,
CCNC(=O)NCCCOc1cccc(CN2CCCCC2)c1,inactive,,inactive,,
Cc1nc(-c2ccc(Cl)cc2)oc1COC(C)(C)C(=O)O,inactive,inactive,inactive,inactive,
CCOC(=O)c1ccc(OC(=O)CCCCCN=C(N)N)cc1,inactive,inactive,,inactive,
CC1CCCC(C)N1NC(=O)c1ccc(Cl)c(S(N)(=O)=O)c1 (stereo not drawn),inactive,inactive,,inactive,
CCC1NC(=O)c2cc(S(N)(=O)=O)c(Cl)cc2N1 (stereo not drawn),inactive,inactive,inactive,inactive,
C[C@@H](O)C(=O)O,inactive,,inactive,,
NC(=O)CC[C@@H](N)C(=O)O,inactive,inactive,inactive,,
CC(C)C[C@H](NC(=O)[C@@H](Cc1c[nH]c2ccccc12)NC(=O)[C@H](Cc1ccc(O)cc1)NC(=O)[C@H](CO)NC(=O)[C@H](Cc1c[nH]c2ccccc12)NC(=O)[C@H](Cc1cnc[nH]1)NC(=O)[C@@H]1CCC(=O)N1)C(=O)N[C@@H](CCCN=C(N)N)C(=O)N1CCC[C@@H]1C(=O)NCC(N)=O,inactive,inactive,inactive,inactive,
OCC(F)(F)F,inactive,inactive,,,

SMILES,outcome [1],outcome [2],outcome [3],outcome [4],outcome [5]
CC(C)CCC[C@@H](C)[C@H]1CC(=O)C2=C3CC[C@H]4C[C@@H](O)CC[C@]4(C)[C@H]3CC[C@@]21C,inactive,inactive,inactive,inactive,
CCOc1ccc2ccccc2c1C(=O)N[C@@H]1C(=O)N2[C@@H]1SC(C)(C)[C@@H]2C(=O)O,inactive,,inactive,inactive,
CN1[C@@H]2CC[C@H]1CC(OC(=O)c1c[nH]c3ccccc13)C2 (stereo partly drawn),inactive,,inactive,,
Nc1nc(CC(=O)O)cs1,,,inactive,,inactive
C=CC(=O)CC,,,,,inactive
COc1ccc(CCNCC(O)COc2cccc(C)c2)cc1OC (stereo not drawn),,,,,inactive
O=C(O)C=Cc1ccc(C=CC(=O)O)cc1,,,,,inactive
Cc1ccc(C(=O)Nc2ccc(S(=O)(=O)O)c3cc(S(=O)(=O)O)cc(S(=O)(=O)O)c23)cc1NC(=O)c1cccc(NC(=O)Nc2cccc(C(=O)Nc3cc(C(=O)Nc4ccc(S(=O)(=O)O)c5cc(S(=O)(=O)O)cc(S(=O)(=O)O)c45)ccc3C)c2)c1,,inactive,inactive,,inactive
Cc1onc(-c2c(Cl)cccc2Cl)c1C(=O)N[C@@H]1C(=O)N2[C@@H]1SC(C)(C)[C@@H]2C(=O)O,,inactive,,,inactive
Fc1ccccc1-c1ccccc1,,inactive,,inactive,inactive
CN1CCN(CCC(=O)N2c3ccccc3Sc3ccc(C(F)(F)F)cc32)CC1,inactive,,inactive,,
C[C@H]1[C@H](NC(=O)C(=NOC(C)(C)C(=O)O)c2csc(N)n2)C(=O)N1S(=O)(=O)O,inactive,,inactive,,
CC(C(=O)O)c1ccc2c(c1)CC(=O)c1ccccc1S2 (stereo not drawn),,,inactive,,inactive
ClC/C=C\CCl,inactive,,inactive,,
ClCCl,,,inactive,inactive,inactive
CC(C)(C)C(=O)OCOP(=O)(COCCn1cnc2c(N)ncnc21)OCOC(=O)C(C)(C)C,,,,,inactive
O=[N+]([O-])c1cc(Cl)c(Cl)c(Cl)c1Cl,,,inactive,,inactive
CC(=O)[C@@]1(O)CC[C@H]2[C@@H]3C=C(Cl)C4=CC(=O)[C@@H]5C[C@@H]5[C@]4(C)[C@H]3CC[C@@]21C,,inactive,,,inactive
C[N+](C)(C)CC(O)CCl (stereo not drawn),,,inactive,,inactive
CN1CCC(=C2c3ccccc3CCc3sccc32)CC1,,,,,inactive
Nc1c(Cl)cc(Cl)cc1Cl,,,inactive,inactive,inactive
CC(C)CCC[C@@H](C)[C@H]1CC[C@H]2[C@@H]3CC[C@@H]4C[C@H](O)CC[C@]4(C)[C@H]3CC[C@]12C,,inactive,inactive,inactive,inactive
CCCCCCCC/C=C\CCCCCCCC(=O)OCCOC(=O)CCCCCCC/C=C\CCCCCCCC,,inactive,inactive,inactive,inactive
